# Screening results as filed in PubChem.
# Compounds with a hit are over-represented: about 1.8% of the library has one in this group of screens.
# Ba/F3 V617F tox – loss of viability in JAK2V617F-driven Ba/F3 cells; Ba/F3 EpoR-JAK2V617F viability, ATP luminescence; inhibition, % at 5.6 µM; hit rate 1.1% among 220,000; AID 1446;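 active means inhibition above the campaign mean plus 3 SD over all tested compounds, cut at about 24% in these data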;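 further: cytokine-independent growth of Ba/F3 cells driven by EpoR plus mutant JAK2; 0% = DMSO-treated cells and 100% = JAK inhibitor I control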
# APP 5UTR inh – APP translation inhibition. SH-SY5Y APP 5'UTR-luciferase reporter, luminescence. inhibition, % at 2 µM. hit rate 0.82% among 190,000;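 active means inhibition above a set limit, derived from the sample mean plus 3 SD, cut at about 45% in these data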
# BaF3 parental – counter-screen for JAK2V617F inhibitors: parental Ba/F3 viability inhibitors; CellTiter-Glo ATP luminescence; inhibition, % at 5.6 µM; hit rate 1.1% among 220,000; AID 1486;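 active means inhibition above a per-campaign cutoff, the mean inhibition of all tested compounds plus 3 SD, cut at about 27% in these data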;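 further: 0% = DMSO wells and 100% = JAK Inhibitor I control wells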
# IEC-6 cytotox – IEC-6 cytotoxicity, counter-screen for KLF5 inhibitors; luminescence viability; inhibition, % at 5 µM; hit rate 0.78% among 290,000; AID 1825; in the data active means inhibition above about 22%;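 further: 0% = plate median of test compound wells and 100% = cytotoxic reference compound wells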
# KLF5 inhibitor – inhibitors of KLF5 expression. DLD-1 KLF5 promoter-luciferase reporter, luminescence. inhibition, % at 5 µM. hit rate 0.23% among 290,000;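 active means inhibition above a per-plate limit of that plate's mean compound inhibition plus 3 SD, cut at about 60% in these data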;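 further: 0% = DMSO wells and 100% = LY294002 at 200 µM; higher means less KLF5 promoter-driven luciferase light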
# * marks the source's active call; other numbers are inactive results; . = no result shown.
SMILES,Ba/F3 V617F tox,APP 5UTR inh,BaF3 parental,IEC-6 cytotox,KLF5 inhibitor
CN1/C(=C\C=Nc2ccccc2)C(C)(C)c2ccccc21,31*,-14,57*,-5,-7
Cc1ccc(C)c(C2(O)CC(C)N(C)CC2C)c1 (configuration not stated),-2,-5,0,-3,-24
Cc1[nH]c2ccc(OCc3ccccc3)cc2c1CCN,.,.,.,4,-22
CCCNC1=C(C)C(=O)C2=C(C1=O)C(COC(N)=O)[C@]1(OC)C3NC3CN21 (some centres not stated),82*,.,62*,8,-13
CCCCn1c(O)c(C=NC2CCCCC2N)c(=O)[nH]c1=O (configuration not stated),-1,-7,6,-5,-9
CC(=O)NC(Cc1ccc(N(CCCl)CCCl)cc1)C(=O)NC(C(=O)O)C(C)C (configuration not stated),3,2,2,4,11
CN1CCN(c2ccc([N+](=O)[O-])c3no[n+]([O-])c23)CC1,99*,.,107*,90*,10
CCOC(=O)CC(NC(=O)C(Cc1ccc(N(CCCl)CCCl)cc1)NC(C)=O)C(=O)OCC (configuration not stated),-1,86*,1,-3,-15
COC(=O)[C@@H]1C[C@@]1(C)[C@@H](NP(=O)(c1ccccc1)c1ccccc1)c1ccccc1,-2,-5,1,-6,-9
COc1cc(CN2CCN(c3cc(C)ccc3C)CC2)ccc1O,35*,-26,50*,10,-5
Cc1cc([N+](=O)[O-])c2ccccc2[n+]1[O-],100*,.,106*,101*,71*
Cc1ccc(S(=O)(=O)Cc2ccc(C(=O)N3CCC4(CC3)OCCO4)o2)cc1,5,6,11,0,-9
COc1ccc(CCNCc2ccncc2)cc1,-2,23,4,-3,-15
COc1ccc(NC(=O)c2cn(CCC#N)nc2-c2cccc([N+](=O)[O-])c2)cc1,4,.,-2,5,-35
CCC(=Nc1ccc2c(c1)CCC2)c1c(O)n(-c2ccc(OC)cc2)c(=O)[nH]c1=O,0,.,-2,1,-16
CCC(C(=O)N1CCC2(CC1)OCCO2)n1c2ccccc2c2nc(=O)cc(C)n21 (configuration not stated),.,.,.,-8,-36
CC(C)[C@]12O[C@H]1[C@@H]1O[C@]13[C@]1(O[C@H]1C[C@H]1C4=C(CC[C@@]13C)C(=O)OC4)[C@@H]2O,99*,.,105*,97*,104*
CCCC[N+]12CCC(CC1)C(Cc1ccccc1)C2 (configuration not stated),20,.,31*,0,8
NC(=O)Cn1cc(C(=O)c2ccccc2)c2ccccc21,.,.,.,4,-68
CCN1CCN(CC(c2ccccc2)c2ccccc2)CC1,.,.,.,-12,-16
CCN1CC=C(c2c[nH]c3ccccc23)CC1,87*,2,73*,-6,9
COc1ccc(-c2cc(-c3ccccc3)[n+](C)c(-c3ccccc3)c2)cc1,99*,-2,76*,11,32
O=C1CC(c2ccccc2)CC(O)=C1C=NCCN1CCN(C(=O)Cc2ccccc2)CC1 (configuration not stated),3,-8,28*,5,-20
CC1Oc2cc3c(-c4c(O)cc(O)c5c(O)c6c(cc45)OC(C)C(C)C6=O)c(O)cc(O)c3c(O)c2C(=O)C1C (configuration not stated),96*,.,35*,-9,30
CC(C)NC(=O)Cn1cc(C(=O)c2ccccc2F)c2ccccc21,-2,-10,1,-8,-24
SMILES,Ba/F3 V617F tox,APP 5UTR inh,BaF3 parental,IEC-6 cytotox,KLF5 inhibitor
Cc1ccc(N2C(=O)NC(=O)/C(=C\C=C\c3ccco3)C2=O)cc1,2,.,0,-4,-31
Cc1[nH]c2ccccc2c1C(=O)CN1CC=C(c2ccccc2)CC1,0,0,4,-4,-12
O=C1NC(=O)C(CCc2ccncc2)(c2ccccc2)C(=O)N1,-4,-21,2,-8,-6
COc1ccc(C2NCc3ccc4c(c3-n3cccc32)OCO4)cc1O (configuration not stated),75*,94*,73*,74*,55
CCCOP(=O)(OCCC)C(NC(=O)c1ccccc1)=C(Cl)Cl,-2,-11,0,-2,-21
CN1CC2([N+](=O)[O-])CC=C(Cl)C([N+](=O)[O-])(C1)C2 (configuration not stated),-1,-6,7,-2,-26
NC(N)=N/N=C/c1ccc(N2CCOCC2)cc1,58*,4,72*,4,4
COc1ccc(Oc2cc(NC(=O)c3nn(C)cc3[N+](=O)[O-])cc([N+](=O)[O-])c2)cc1,63*,95*,42*,15,-26
Cc1ccc(N2C(=O)NC(=O)/C(=C\C=C\c3ccco3)C2=O)cc1C,-2,47*,1,4,3
CC1CCC(C(C)C)C(OC(=O)Cn2c(COc3ccccc3)[n+](C)c3ccccc32)C1 (configuration not stated),99*,.,101*,-7,-2
Cc1nc2ccccc2c(=O)n1-c1ccccc1[N+](=O)[O-],-4,4,-2,13,-11
CC[n+]1c(SC)ccc2cc(OC)ccc21,85*,-11,84*,-6,-18
COc1ccc(Cc2nccc3cc(OC)c(OC)cc23)cc1OC,11,2,27*,15,-1
Cc1cc(=O)n(-c2ccccc2)n1-c1ccccc1,5,4,8,-4,-19
CN(C)C(Cc1ccccc1)C(=O)c1ccccc1 (configuration not stated),12,1,34*,-1,-54
C=CC(C)C(C(=O)c1ccccc1)N(C)C (configuration not stated),27*,-8,31*,11,-28
C[n+]1c(-c2ccccc2)cc(CCCCc2cc(-c3ccccc3)[n+](C)c(-c3ccccc3)c2)cc1-c1ccccc1,1,-12,5,-11,-4
COC(=O)C1CN(C#N)N(c2ccc(Cl)cc2)C12c1ccccc1-c1ccccc12 (configuration not stated),95*,94*,29*,46*,18
CCCCCCn1c(O)c(C=NC2CCCCC2N)c(=O)[nH]c1=O (configuration not stated),3,4,93*,3,-35
CCOC(=O)C1SC2(C(F)F)CC1(O)c1c(c(OC)c3occc3c1OC)O2 (configuration not stated),5,3,9,2,-22
CC(C)(C)n1c(O)c(C=Nc2ccc3c(c2)CCC3)c(=O)[nH]c1=O,-3,3,63*,0,-30
Cc1[nH]c2c(C(F)(F)F)cccc2c1CCN,4,48*,11,6,0
O=C(c1ccccc1)C(CN1CCCC1)c1ccccc1 (configuration not stated),1,92*,0,5,7
Cc1c(CCN)ccc2c1[nH]c1ccccc12,-2,.,1,0,-5
CCCCCSc1cc(OC)c(CCN)cc1OC,8,55*,10,12,35
